What all share (test): DAPPL (digital affinity profiling via proximity ligation, sequencing); 10 mM Tris-HCl pH 7.5, 50 mM NaCl, 1 mM DTT, 4% glycerol, room temperature, 30 min; GST-TFs on glutathione beads, 16-mer random dsDNA library, 0.1% formaldehyde crosslink after washing; high values mean tight binding
What all share (conditions): protein: recombinant; tags: N-terminal GST; dsDNA, one strand shown

The target in experiment [1] is T1, FLI1 (Homo sapiens, UniProt Q01543 1-452).
T1 sequence: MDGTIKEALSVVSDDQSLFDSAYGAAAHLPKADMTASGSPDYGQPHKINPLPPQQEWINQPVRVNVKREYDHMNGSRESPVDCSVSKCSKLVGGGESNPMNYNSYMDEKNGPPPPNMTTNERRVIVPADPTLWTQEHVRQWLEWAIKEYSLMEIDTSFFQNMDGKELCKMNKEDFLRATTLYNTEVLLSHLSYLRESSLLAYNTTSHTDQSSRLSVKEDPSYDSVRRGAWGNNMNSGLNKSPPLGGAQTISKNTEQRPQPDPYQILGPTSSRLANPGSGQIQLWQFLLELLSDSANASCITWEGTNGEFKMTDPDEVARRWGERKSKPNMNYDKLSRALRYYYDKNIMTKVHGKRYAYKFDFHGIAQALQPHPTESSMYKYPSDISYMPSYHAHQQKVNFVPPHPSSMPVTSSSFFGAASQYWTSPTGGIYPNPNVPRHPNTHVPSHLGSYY
The procedure, abridged: (§1)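 Human transcription factors fused to GST were expressed in yeast, captured on glutathione beads, given DNA barcodes and pooled with a GST-only negative control. Pools were incubated with 200 nmole of a 16-mer random double-stranded DNA library in Tris/NaCl/DTT/glycerol buffer at room temperature for 30 min. They were then washed, crosslinked with 0.1% formaldehyde, proximity-ligated (BsaI/T4 ligase, 1 h, 37 °C), PCR-amplified and sequenced on an Illumina NextSeq500. Binding signal is each 6-mer's read frequency for a factor divided by its frequency for the GST control.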

The target of experiment [2] is T2, ELK1 (Homo sapiens, UniProt P19419 1-428).
T2 sequence: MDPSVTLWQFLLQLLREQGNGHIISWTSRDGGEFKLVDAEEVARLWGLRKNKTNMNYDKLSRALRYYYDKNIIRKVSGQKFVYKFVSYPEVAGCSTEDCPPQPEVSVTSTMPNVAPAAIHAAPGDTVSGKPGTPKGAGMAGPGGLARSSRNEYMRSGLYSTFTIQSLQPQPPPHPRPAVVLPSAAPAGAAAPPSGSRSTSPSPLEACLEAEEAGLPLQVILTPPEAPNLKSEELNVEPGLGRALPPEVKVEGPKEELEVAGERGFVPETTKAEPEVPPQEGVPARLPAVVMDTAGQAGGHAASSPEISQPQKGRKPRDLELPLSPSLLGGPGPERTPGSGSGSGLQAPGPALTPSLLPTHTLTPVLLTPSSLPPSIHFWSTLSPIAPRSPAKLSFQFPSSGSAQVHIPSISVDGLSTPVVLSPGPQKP
The procedure, abridged: as §1

Experiment [3] addresses T3, GABPA (Homo sapiens, UniProt Q06546 1-454).
T3 sequence: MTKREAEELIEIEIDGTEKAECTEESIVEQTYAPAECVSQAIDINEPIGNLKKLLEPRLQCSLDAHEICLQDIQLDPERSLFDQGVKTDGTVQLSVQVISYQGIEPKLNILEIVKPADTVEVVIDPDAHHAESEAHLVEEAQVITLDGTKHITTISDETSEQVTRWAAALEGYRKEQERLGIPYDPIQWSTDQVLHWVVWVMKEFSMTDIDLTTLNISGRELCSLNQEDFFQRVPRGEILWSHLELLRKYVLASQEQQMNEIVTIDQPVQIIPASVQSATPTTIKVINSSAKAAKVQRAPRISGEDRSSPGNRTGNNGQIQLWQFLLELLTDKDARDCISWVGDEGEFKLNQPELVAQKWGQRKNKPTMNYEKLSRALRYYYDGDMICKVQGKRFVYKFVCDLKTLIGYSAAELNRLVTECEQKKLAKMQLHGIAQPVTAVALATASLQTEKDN
The procedure, abridged:
as §1

Experiment [4] concerns the target ELF1 (Homo sapiens, UniProt P32519 1-619). Summed up:
as §1

In experiment [5] the target is T4, EHF (Homo sapiens, UniProt Q9NZC4 1-300).
T4 sequence: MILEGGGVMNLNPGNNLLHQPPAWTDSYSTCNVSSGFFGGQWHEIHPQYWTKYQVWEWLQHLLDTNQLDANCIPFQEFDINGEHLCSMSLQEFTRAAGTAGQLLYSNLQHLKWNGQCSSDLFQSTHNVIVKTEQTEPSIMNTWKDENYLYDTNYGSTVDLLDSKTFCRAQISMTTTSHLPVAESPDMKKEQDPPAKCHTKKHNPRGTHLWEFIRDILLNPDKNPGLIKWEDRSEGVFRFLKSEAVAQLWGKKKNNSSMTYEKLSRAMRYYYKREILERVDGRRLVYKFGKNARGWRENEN
The procedure, abridged: as §1

In experiment [6] the target is T5, ELK3 (Homo sapiens, UniProt P41970 1-407).
T5 sequence: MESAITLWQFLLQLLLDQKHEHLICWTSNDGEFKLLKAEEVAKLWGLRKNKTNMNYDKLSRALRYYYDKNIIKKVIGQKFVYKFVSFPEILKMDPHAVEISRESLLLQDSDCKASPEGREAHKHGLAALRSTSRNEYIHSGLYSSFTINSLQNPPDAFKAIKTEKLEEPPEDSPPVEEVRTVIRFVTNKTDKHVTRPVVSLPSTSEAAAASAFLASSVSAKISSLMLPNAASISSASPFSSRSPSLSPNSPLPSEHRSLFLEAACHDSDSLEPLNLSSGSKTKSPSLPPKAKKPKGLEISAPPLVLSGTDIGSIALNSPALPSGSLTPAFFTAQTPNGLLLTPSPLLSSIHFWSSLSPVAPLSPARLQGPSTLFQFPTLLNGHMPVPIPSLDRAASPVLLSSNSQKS
Summed up:
as §1

Experiment [7] has as its target T6, ELF3 (Homo sapiens, UniProt P78545 1-371).
T6 sequence: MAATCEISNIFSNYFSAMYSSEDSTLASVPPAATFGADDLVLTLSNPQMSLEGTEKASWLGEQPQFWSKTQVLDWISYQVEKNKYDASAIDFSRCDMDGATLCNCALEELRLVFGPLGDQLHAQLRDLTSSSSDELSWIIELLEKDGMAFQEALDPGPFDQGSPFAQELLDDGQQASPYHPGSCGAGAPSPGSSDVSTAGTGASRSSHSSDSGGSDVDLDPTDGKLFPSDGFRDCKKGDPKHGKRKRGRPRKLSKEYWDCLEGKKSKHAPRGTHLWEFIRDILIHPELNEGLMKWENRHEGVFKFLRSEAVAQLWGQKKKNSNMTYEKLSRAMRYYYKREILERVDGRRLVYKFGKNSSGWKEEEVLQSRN
The procedure, abridged:
as §1

Experiment [8] addresses T7, ERF (Homo sapiens, UniProt P50548 1-548).
T7 sequence: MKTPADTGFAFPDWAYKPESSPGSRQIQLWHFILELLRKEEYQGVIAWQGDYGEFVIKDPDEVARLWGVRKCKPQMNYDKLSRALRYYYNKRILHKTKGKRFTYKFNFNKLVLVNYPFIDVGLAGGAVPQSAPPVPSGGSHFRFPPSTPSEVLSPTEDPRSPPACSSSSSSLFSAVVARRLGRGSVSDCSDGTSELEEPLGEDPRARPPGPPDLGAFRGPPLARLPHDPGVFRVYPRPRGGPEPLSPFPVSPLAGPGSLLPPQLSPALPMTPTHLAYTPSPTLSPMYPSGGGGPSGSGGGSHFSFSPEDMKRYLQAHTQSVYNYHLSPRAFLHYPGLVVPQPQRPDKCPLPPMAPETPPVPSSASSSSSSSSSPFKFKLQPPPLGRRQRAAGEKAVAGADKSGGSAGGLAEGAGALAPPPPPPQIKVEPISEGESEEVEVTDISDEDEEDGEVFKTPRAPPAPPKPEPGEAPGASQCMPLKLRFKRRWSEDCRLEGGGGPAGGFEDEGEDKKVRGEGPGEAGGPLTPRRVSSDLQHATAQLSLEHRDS
The procedure, abridged:
as §1

The target of experiment [9] is T8, ETV3L (Homo sapiens, UniProt Q6ZN32 1-361).
T8 sequence: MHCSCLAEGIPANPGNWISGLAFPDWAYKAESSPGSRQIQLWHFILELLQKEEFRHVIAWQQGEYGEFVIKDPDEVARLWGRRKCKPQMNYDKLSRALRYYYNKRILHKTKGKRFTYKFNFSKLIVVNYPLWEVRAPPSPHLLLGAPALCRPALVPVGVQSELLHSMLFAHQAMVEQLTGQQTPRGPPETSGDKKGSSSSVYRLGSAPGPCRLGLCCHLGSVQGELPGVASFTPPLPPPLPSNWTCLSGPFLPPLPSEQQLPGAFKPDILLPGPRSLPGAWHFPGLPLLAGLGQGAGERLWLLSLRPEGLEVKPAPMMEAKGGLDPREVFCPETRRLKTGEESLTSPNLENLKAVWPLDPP
The procedure, abridged: as §1

The target of experiment [10] is T9, ETV7 (Homo sapiens, UniProt Q9Y603 1-341).
T9 sequence: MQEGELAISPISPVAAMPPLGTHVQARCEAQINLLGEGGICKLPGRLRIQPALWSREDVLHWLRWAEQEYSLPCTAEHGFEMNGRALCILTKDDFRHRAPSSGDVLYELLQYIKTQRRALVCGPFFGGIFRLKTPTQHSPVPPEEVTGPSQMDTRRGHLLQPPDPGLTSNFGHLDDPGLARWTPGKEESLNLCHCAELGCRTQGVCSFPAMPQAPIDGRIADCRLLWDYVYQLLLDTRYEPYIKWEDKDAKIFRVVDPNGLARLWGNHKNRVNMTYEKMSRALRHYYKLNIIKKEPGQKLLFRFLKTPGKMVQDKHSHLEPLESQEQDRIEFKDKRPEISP
Summed up:
as §1

Experiment [11] has as its target T10, ETV3 (Homo sapiens, UniProt P41162-2 1-143).
T10 sequence: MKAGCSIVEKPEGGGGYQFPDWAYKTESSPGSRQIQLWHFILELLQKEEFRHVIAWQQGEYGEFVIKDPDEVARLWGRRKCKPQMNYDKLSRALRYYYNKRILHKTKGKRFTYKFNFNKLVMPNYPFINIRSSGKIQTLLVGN
The procedure, abridged: as §1

For experiment [12], the target named is ETV6 (Homo sapiens, UniProt P41212 1-452). The procedure, abridged:
as §1

Experiment [13] concerns the target T11, ETV2 (Homo sapiens, UniProt O00321 1-342).
T11 sequence: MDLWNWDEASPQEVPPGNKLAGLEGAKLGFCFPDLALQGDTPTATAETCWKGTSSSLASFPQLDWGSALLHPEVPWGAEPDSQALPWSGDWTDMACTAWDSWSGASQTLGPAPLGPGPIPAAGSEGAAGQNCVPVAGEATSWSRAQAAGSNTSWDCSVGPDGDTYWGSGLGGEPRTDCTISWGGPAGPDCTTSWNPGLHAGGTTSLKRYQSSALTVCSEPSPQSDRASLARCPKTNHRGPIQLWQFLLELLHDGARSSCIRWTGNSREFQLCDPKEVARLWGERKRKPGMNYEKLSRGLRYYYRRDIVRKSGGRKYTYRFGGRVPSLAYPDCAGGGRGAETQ
Summed up:
as §1

ETV6, sequence (P41212 whole entry): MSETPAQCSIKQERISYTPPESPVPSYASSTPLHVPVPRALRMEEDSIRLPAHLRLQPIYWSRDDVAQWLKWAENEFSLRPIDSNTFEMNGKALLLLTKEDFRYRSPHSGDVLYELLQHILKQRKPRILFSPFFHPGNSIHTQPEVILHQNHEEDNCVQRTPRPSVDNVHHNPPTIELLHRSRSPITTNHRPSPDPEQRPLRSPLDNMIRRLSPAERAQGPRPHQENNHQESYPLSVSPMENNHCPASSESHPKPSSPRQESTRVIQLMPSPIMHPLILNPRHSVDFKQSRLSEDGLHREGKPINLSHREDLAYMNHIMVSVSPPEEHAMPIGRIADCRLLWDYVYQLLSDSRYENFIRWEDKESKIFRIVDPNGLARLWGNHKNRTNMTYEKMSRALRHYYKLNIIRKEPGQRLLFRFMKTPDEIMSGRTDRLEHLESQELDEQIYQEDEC
ELF1, sequence (P32519 whole entry): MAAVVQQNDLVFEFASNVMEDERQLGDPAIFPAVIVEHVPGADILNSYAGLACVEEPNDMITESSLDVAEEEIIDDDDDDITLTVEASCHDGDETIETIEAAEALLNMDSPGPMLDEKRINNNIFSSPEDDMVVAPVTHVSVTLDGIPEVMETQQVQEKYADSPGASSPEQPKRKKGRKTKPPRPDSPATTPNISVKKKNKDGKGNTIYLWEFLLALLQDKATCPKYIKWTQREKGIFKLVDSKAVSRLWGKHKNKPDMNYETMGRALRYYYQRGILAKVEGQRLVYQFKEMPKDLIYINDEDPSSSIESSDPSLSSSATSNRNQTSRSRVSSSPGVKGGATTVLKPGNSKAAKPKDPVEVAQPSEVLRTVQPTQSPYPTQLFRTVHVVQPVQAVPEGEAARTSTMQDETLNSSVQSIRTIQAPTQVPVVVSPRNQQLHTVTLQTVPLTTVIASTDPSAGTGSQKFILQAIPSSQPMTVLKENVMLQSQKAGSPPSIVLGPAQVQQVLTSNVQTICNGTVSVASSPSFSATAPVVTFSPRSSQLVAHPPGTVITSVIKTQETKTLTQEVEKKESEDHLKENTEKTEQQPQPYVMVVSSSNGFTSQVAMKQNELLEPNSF

As for CTGGTG, the binding signal was 1.01 fold enrichment (6-mer frequency, TF over GST control) in experiment [1]; 1.05 fold enrichment (6-mer frequency, TF over GST control) in experiment [2]; 1.01 fold enrichment (6-mer frequency, TF over GST control) in experiment [3]; 1.02 fold enrichment (6-mer frequency, TF over GST control) in [4]; 1.09 fold enrichment (6-mer frequency, TF over GST control) in [5]; 1.15 fold enrichment (6-mer frequency, TF over GST control) in [6]. Moreover, the binding signal in experiment [7] was 1.09 fold enrichment (6-mer frequency, TF over GST control); in [8] it was 1.05 fold enrichment (6-mer frequency, TF over GST control); in [9], 1.06 fold enrichment (6-mer frequency, TF over GST control); in experiment [10] it was 1.04 fold enrichment (6-mer frequency, TF over GST control); in [11], 1.03 fold enrichment (6-mer frequency, TF over GST control); in experiment [12], 1.03 fold enrichment (6-mer frequency, TF over GST control).

As for GACCGC, the binding signal was 1.06 fold enrichment (6-mer frequency, TF over GST control) in [1]; 1.01 fold enrichment (6-mer frequency, TF over GST control) in experiment [2]; 1.06 fold enrichment (6-mer frequency, TF over GST control) in [3]; 1.03 fold enrichment (6-mer frequency, TF over GST control) in experiment [13]; 1.01 fold enrichment (6-mer frequency, TF over GST control) in [7].

The values above are taken from PMC7862700, “An all-to-all approach to the identification of sequence-specific readers for epigenetic DNA modifications on cytosine”.
